Screening data as filed in PubChem.
GALK inhibitor = blocks human galactokinase activity | 0.007% of 270,000 active | Potency, µM (series often up to 57.5 µM), for the others: at the highest dose activity change, negative = inhibition, most hits filed as inhibitors | AID 1868 | Purified GALK, Kinase-Glo residual ATP luminescence | P51570; further: potency means the concentration at half of the fitted maximal effect
Target sequence (P51570 whole entry, looked up): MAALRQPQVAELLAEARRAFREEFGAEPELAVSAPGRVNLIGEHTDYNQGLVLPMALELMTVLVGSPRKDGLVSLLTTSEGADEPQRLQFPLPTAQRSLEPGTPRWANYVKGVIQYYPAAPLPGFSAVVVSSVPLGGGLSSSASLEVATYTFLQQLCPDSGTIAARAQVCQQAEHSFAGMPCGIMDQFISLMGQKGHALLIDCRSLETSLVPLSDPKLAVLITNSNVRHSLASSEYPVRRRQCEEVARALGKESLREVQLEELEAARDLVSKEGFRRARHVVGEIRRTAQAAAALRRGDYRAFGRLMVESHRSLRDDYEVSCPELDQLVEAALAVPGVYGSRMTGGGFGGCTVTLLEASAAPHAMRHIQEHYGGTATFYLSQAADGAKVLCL
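ATP-depletion format; final 35 uM ATP, 100 uM D-galactose, 5 nM enzyme; pH 8.0 HEPES/Mg2+ buffer; 60 min RT; luminescence read 10 min after detection reagent.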
TrxR1 substrate = rat thioredoxin reductase 1 substrate activity | O89049 | purified TrxR1 substrate turnover, NADPH consumption readout | Potency, µM (top dose mostly 114 µM), for inactives: at the highest dose activity change, negative = substrate turnover | 0.01% of 390,000 active | AID 588456; further: potency means the concentration at half of the fitted maximal effect; nearly all actives have a fitted effect of over 50% in size
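Rat TrxR1, dispensed at 90 nM, was prereduced with 400 uM NADPH (final) for 5 min at ~22 deg C, then incubated with compound 15 min before 400 uM selenite. A first-read NADPH fluorescence drop versus no-compound background flagged substrates.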
VP16 counter = inhibits Gal4-VP16 luciferase reporter, ROR gamma counter-screen. Potency, µM (doses to about 53.6 µM), for the others: at the top dose activity, negative = inhibition, hits mostly inhibitors. Drosophila S2 Gal4-VP16 UAS-luciferase, luminescence, 20 h. 3.5% of 310,000 active;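 further: Gal4-VP16 expression switched on by copper sulfate through the metallothionein promoter; potency means the concentration at half of the fitted maximal effect; nearly all actives have a fitted effect of over 50% in size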
Coupling enz = coupling enzyme interference in Giardia aldolase counter-screen. 0.67% of 290,000 active. coupling enzyme system counterscreen, AmpLite Red fluorescence. activity change, negative = inhibition, % at 58.2 µM, hits read low; in the data active means activity change below about -30%
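Final compound at 57.5 uM, incubated 10 min at RT with coupling enzyme reagent (glyceraldehyde-3-phosphate), then 20 min with substrate and AmpLite Red detection. Fluorescence read at 525/598 nm; tests interference with the coupling assay, not aldolase inhibition.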
TrxR1 inh = blocks rat thioredoxin reductase 1 | Potency, µM (top dose mostly 114 µM), for the others: at the top dose activity change, negative = inhibition, hits mostly inhibitors | O89049 | 1% of 390,000 active | recombinant rTrxR1, NADPH fluorescence consumption, selenite substrate | AID 588453; further: potency means the concentration at half of the fitted maximal effect; nearly all actives have a fitted effect of over 65% in size
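Rat TrxR1 (90 nM in the dispensed reagent) was pre-reduced with 400 uM NADPH for 5 min at room temperature, then incubated with compound for 15 min. After 400 uM selenite was added, NADPH fluorescence (Ex 340/Em 450 nm) was followed for 8 min.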
RORgamma inh = inhibitors of mouse ROR gamma transcriptional activity; Potency, µM (highest dose often 53.6 µM), without a hit: top-dose activity change, negative = inhibition, actives largely listed as inhibitors; Drosophila S2 Gal4-RORgamma UAS-luciferase reporter, 20 h; P51450; 5.4% of 310,000 active; further: potency means the concentration at half of the fitted maximal effect; nearly all actives have a fitted effect of over 60% in size
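Drosophila Schneider cells stably carrying a metallothionein-driven Gal4 DBD–ROR gamma fusion and a UAS-Photinus luciferase reporter were exposed to compound for 1 hr, then induced with copper sulfate (700 uM final) for 20 hr at ambient temperature before luminescence reading.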
The depositor's hits bear a star; ? = inconclusive; . = no result shown; [ ] = remark or other dose. Hits are enriched below; roughly 5.9% of the tested compounds scored in any of these assays. Unless noted, the call rests on the fitted dose curve; in most records, active means well fitted curve in the direction sought with a large enough effect; inconclusive means small, poorly fitted or top-dose-only effect, or another doubt; inactive means no such curve, though single readings can be large; an effect the other way counts as inactive or inconclusive. On the % scale 0 is the no-effect control and ±100 the full control effect.

SMILES	GALK inhibitor	TrxR1 substrate	VP16 counter	Coupling enz	TrxR1 inh	RORgamma inh
CC(=O)Oc1ccc(/C=C2/CCc3ccccc3C2=O)cc1	22%	-1%	10µM*	1	14%	8.9µM*
Cc1cc[n+](-c2ccccc2)c2ccccc12	0%	-8%	11µM*	-1	-3%	28%
O=C(N/N=C/c1ccccn1)c1cc(-c2ccncc2)nc2ccccc12	2%	6%	?	-1	-34%	8.9µM*
O=C(NC(Cc1c[nH]c2ccccc12)c1nnc2n1CCCCC2)c1ccc(Cl)cc1 (stereo not given)	-2%	0%[57.1 µM]	-7%	.	-8%[57.1 µM]	42%
Cc1ccc(NC(=O)C[n+]2ccccc2)cc1[N+](=O)[O-]	-1%	0%	9%	-2	7%	7%
O=C(NCc1ccccn1)/C(=C/c1ccco1)NC(=O)c1ccccc1	-1%	-5%	-3%	-1	?	-9%
OCCC1CN(Cc2nc(-c3ccccc3)cs2)CCN1C1CCCC1 (stereo not given)	6%	6%	2%	4	32%	3%
O=C(OCC(=O)c1ccc(S(=O)(=O)N2CCCC2)cc1)C1=COCCO1	4%	-5%	2%	0	2%	6%
Cc1ccccc1NC(=S)N/N=C/c1ccc(O)cc1O	3%	-3%	?	-1	-2%	?
CCNC(=S)NNC(=O)c1cc(-c2cccc(OC)c2)nc2ccccc12	.	-2%[11.4 µM]	13µM*	-1	-18%[11.4 µM]	2.2µM*
Nn1c(SCC(=O)N2CCOCC2)nnc1-c1ccc(Cl)cc1Cl	2%	1%[57.1 µM]	7%	4	-2%[57.1 µM]	-39%
Fc1ccc(NC(=S)Nc2cc(-c3ccccc3)[nH]n2)cc1Cl	-2%	1%[57.1 µM]	1.6µM*	0	13%[57.1 µM]	0.79µM*
Cc1ccc(-c2oc3ccccc3c(=O)c2O)cc1	0%	3%[57.1 µM]	13µM*	1	5%[57.1 µM]	4µM*
Cc1nc2ccccc2n1Cc1ccccc1Br	-3%	8%	13µM*	0	25%	?
Cc1cc(C(=O)N/N=C/c2ccc(N(C)C)o2)cs1	-6%	2%	6.3µM*	.	14µM*	13µM*
CCOc1ccc(Br)cc1/C(C)=N\NC1=NCCN1	0%	7%[57.1 µM]	7.9µM*	0	-2%	-33%
Cc1cc(O)c(CN(C)C)c2c1C(=O)/C(=C/c1ccco1)O2	.	-12%	-2%	0	56µM*	10%
O=C(Nc1cccc(Cl)c1)N1CCN(C/C=C/c2ccccc2)CC1	0%	2%	?	0	6%	-21%
CCOC(=O)c1cnc(-n2nc(C)cc2C)nc1NC1CCCC1	0%	-8%[57.1 µM]	-3%	2	36%[57.1 µM]	18%
O=[N+]([O-])c1cc(O)c2ncccc2c1	6%	-2%[57.1 µM]	-2%	-28	-4%[57.1 µM]	0.89µM*
Cc1cc(C)c(/C=N/NC(=O)c2nnn(-c3nonc3N)c2CN2CCC(C)CC2)c(C)c1	4%	-6%	?	-6	7%	?
C/C(=N\NC(=S)NC1CCCCC1)c1cccc(Br)c1	0%	-10%	1µM*	-2	-11%	2.2µM*
CC(=O)C1=C(C)NC(SCC(=O)c2ccccc2)=C(C#N)C1CC(C)C (stereo not given)	-6%	-5%	?	-4	?	11µM*
COc1ccccc1NC(=S)NCC1CCC(CNC(=S)Nc2ccccc2OC)CC1 (stereo not given)	14%	2%	-11%	1	9%	-28%
C=CCNC(=S)NNc1nc2c(c(=O)[nH]1)C1(CCCCC1)Cc1ccccc1-2	1%	-7%	1.8µM*	-6	-29%	1µM*
SMILES	GALK inhibitor	TrxR1 substrate	VP16 counter	Coupling enz	TrxR1 inh	RORgamma inh
CCC(C)(C)NC(=O)COc1ccc(C(=O)c2ccccc2)cc1	-2%	0%	13µM*	1	24%	34%
COc1ccc(C)cc1Nc1n[n+](-c2ccccc2)c(-c2c(Cl)cccc2Cl)s1	.	-1%	16µM*	-6	5%	7.1µM*
NS(=O)(=O)c1ccc(NC(=S)NC(=O)c2ccc(-c3ccccc3)cc2)cc1	0%	-2%	6%	0	1%	29%
CC(=O)c1c(C)[nH]c(C(=O)Nc2cccc(S(=O)(=O)N(C)C)c2)c1C	-1%	9%[57.1 µM]	?	-1	17%[57.1 µM]	10%
COc1ccc2nc(Cl)c(C3CC(c4ccco4)=NN3C(=O)CCCC(=O)O)cc2c1 (stereo not given)	-2%	4%	2%	1	40µM*	-2%
COc1cc(C(C)=O)ccc1OCC(O)CN1CCN(c2ccc(F)cc2)CC1 (stereo not given)	-1%	0%	18%	-1	5%	?
O=C(NC(=S)Nc1ccc2c(c1)OCCO2)c1cccc(Br)c1	4%	-1%	?	2	?	5µM*
O=C(N/N=C1\CC2CC=CC12)c1ccccc1Cl (stereo not given)	-1%	-7%	11%	-2	21%[57.1 µM]	-99%
Cc1cc(C)c2c(CC(=O)N(Cc3ccc(N(C)C)cc3)Cc3ccco3)coc2c1	.	-11%	.	.	8%	.
O=[N+]([O-])c1nn(-c2ccc3c(c2)OCCO3)n(O)c1=NC1CCCCCC1	4%	0%	-22%	-1	8%	-2%
O=C(Nc1nnc(-c2ccc(Br)cc2)o1)C1=COCCO1	.	-4%	.	.	-10%	.
CCC1CCc2nc3sc(C(=O)Nc4ccc(F)c(F)c4)c(N)c3cc2C1 (stereo not given)	.	49%	.	.	32%	.
COCCn1c(=O)[nH]c2cc(C(=O)Nc3cccc(C(C)=O)c3)ccc2c1=O	1%	4%[57.1 µM]	-1%	-2	24%[57.1 µM]	-25%
CCOc1cc(CN2CCN(c3ccc(C(C)=O)cc3)CC2)ccc1OC	-1%	2%	-5%	1	35µM*	26%
CC(=O)c1ccc(NC(=O)NC2CCCCCCC2)cc1	-2%	-1%	?	.	-2%	18%
CCn1c(COc2ccccc2C)nnc1SCC(=O)N1CCN(c2ccccc2)CC1	-2%	-9%	-13%	1	17%	41%
Cc1cc(NNC(=O)Nc2cccc(Cl)c2)nc2c1c(C)nn2C	3%	.	11µM*	-1	.	?
CCNC(=S)N(Cc1ccccc1)Cc1nc2ccccc2c(=O)[nH]1	1%	11%	7.1µM*	-7	-13%	6.3µM*
Oc1c(CN2CCCCC2)ccc2cccnc12	.	-15%	.	.	?	.
CC1(C)Cc2c(sc3nc(-c4cccs4)n(N)c(=O)c23)CO1	7%	5%	16µM*	1	9%	?
CCN(CC(=O)Nc1c(F)cccc1F)C(=O)C1CCN(c2ncnc3sc(C)c(C)c23)CC1	.	-2%	.	.	5%	.
COC(=O)C1=C[C@@H](C(=O)OC)[C@@H]2C3=C(C(=O)[C@@]2(C)NC(=O)c2ccccc2)[C@H](c2ccccc2)n2c(=O)n(-c4ccccc4)c(=O)n2[C@@H]3C1	.	5%	.	.	16%	.
